Assay results as given in PubChem BioAssay AID2685 (National Center for Advancing Translational Sciences (NCATS), 2010).
About 2,100 (0.66%) of roughly 320,000 compounds were called active. Roughly 53% stayed inconclusive and do not appear here. The call rests on the fitted dose curve; in most records, active means well fitted inhibition curve with a large enough effect in the signal ratio, with a control signal flat (not every such curve was filed as active); inconclusive means small, poorly fitted or top-dose-only effect, or effect the other way, or a change in a side signal; inactive means flat fitted curve, though single readings scatter; the % refers to the signal ratio. The list comes from a sample in which actives are over-represented; it also holds similar structures and randomly drawn compounds.

Assay: qHTS Assay for Lipid Storage Modulators in Drosophila S3 Cells;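 on cell number change: cells counted by Cell Tracker Red CMTPX staining in the red channel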
Settings: BODIPY lipid droplet fluorescence, 18-24 h, cells fed with added oleic acid; cell number change: measured here: cell count max response; series mostly up to 46.1 µM
Procedure, shortened: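 Laser-scanning cytometry quantifies lipid droplet accumulation (500–530 nm total intensity; droplet/cell object ratio) in oleic acid-fed (400 uM added) Drosophila S3 cells treated with a concentration series. 20 uM Triacsin C defined 100% inhibition.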
Potency means the concentration at half of the fitted maximal effect.

| SMILES | Potency | cell number change [%] |
| --- | --- | --- |
| COC(=O)c1sc(=S)n(-c2cccc(Cl)c2)c1N | inactive | -15.4 |
| O=C(Cn1cc(S(=O)(=O)Cc2ccccc2F)c2ccccc21)N1CCOCC1 | inactive | 9.64 |
| Cc1ccc(C(C[N+](=O)[O-])n2nc(C)cc2C)cc1 (configuration not stated) | inactive | 28.9 |
| COc1cc2c(cc1OC)C(c1cccc([N+](=O)[O-])c1)NC(=O)C2 (configuration not stated) | inactive | -2.94 |
| CC(C)(C)c1ccc(C(=O)N2CCC3(CC2)NCCc2[nH]cnc23)cc1 | inactive | 22.1 |
| O=C(c1ccco1)N1CCN(C(=O)C2CC2)CC1 | inactive | 3.46 |
| Cc1ccnc2nc(C(=O)Nc3nc(-c4ccccn4)cs3)nn12 | 1.64 µM (active) | -16 |
| CN(C)S(=O)(=O)c1ccc(NC(=O)c2ccc([N+](=O)[O-])cc2)cc1 | inactive | -1.07 |
| CCC(C(=O)NCc1ccco1)N(C(=O)CNS(=O)(=O)c1ccc(C)cc1)c1ccccc1OC (configuration not stated) | inactive | -11.8 |
| CCn1c(SCC(=O)N2CCCC2)nc2ccccc2c1=O | inactive | -13.8 |
| CC(C)N(Cc1ccccc1)S(=O)(=O)c1cccs1 | inactive | – |
| C[C@@H](O)C1NC(=O)[C@H](CCCCN)NC(=O)c2cc([N+](=O)[O-])cc(I)c2OCC[C@@H](C(N)=O)NC1=O (some centres not stated) | inactive | -6.85 |
| O=C(O)c1ccc(-c2nnc(-c3cccc(Br)c3)o2)cc1 | inactive | 12.2 |
| COc1ccc(CCN(C)C(=O)c2cc(=O)c3ccccc3o2)cc1OC | 0.731 µM (active) | -2.86 |
| O=C(Nc1ccccc1N1CCN(C(=O)c2ccccc2)CC1)c1cccc(Cl)c1 | inactive | -6.81 |
| COc1ccc(OC)c(CN2CCN(C(=O)CNC(=O)c3ccc(C(C)(C)C)cc3)CC2)c1 | 1.46 µM (active) | -27.4 |
| Cc1csc(NC(=O)CCS(=O)(=O)c2ccc(Br)cc2)n1 | inactive | – |
| O=C(NCCc1ccccc1)C1CCN(C(=O)Nc2ccccc2)CC1 | inactive | -33.1 |
| CC(=O)NC(Cc1ccccc1F)C(=O)NC1CCN(C(=O)NCc2ccccc2)CC1 (configuration not stated) | 6.51 µM (active) | -14.1 |
| O=C1C2C(c3ccccc3)CC=CC2[C@H](c2ccc(C(F)(F)F)cc2)N1Cc1ccccc1 (some centres not stated) | 18.4 µM (active) | – |
| Cc1c(C(=O)NCCSCc2ccccc2)cccc1[N+](=O)[O-] | inactive | -1.45 |
| COc1ccc(NC(=S)N(CCc2nc3cc(C)c(C)cc3[nH]2)Cc2cccnc2)cc1 | inactive | – |
| CC(NC(=O)CN(c1ccc(Cl)cc1)S(C)(=O)=O)c1ccccc1 (configuration not stated) | inactive | 17.6 |

| SMILES | Potency | cell number change [%] |
| --- | --- | --- |
| Cc1ccnc(NC(=O)c2ccc(Cl)s2)c1 | inactive | – |
| CCS(=O)(=O)c1ncc(Cl)c(C(=O)Nc2ccc(S(=O)(=O)N3CCC(C)CC3)cc2)n1 | 1.3 µM (active) | -22.6 |
| O=C1c2ccccc2-c2c1cccc2C(=O)N(CCO)CCO | 25.9 µM (active) | -9.84 |
| COc1ccc(NC(=O)CCN2CCCCCC2)cc1 | inactive | -0.671 |
| CC(=O)Nc1ccc(S(=O)(=O)N2CCCN(S(=O)(=O)c3ccc(C)cc3)CC2)cc1 | inactive | -14.2 |
| CCOc1cc(C(=O)OCC(=O)N(C)c2ccccc2)cc(OCC)c1OCC | inactive | 9.01 |
| CC(C)(C)c1ccc(/C=C/C(=O)N2CCOCC2)cc1 | inactive | -2.69 |
| Cc1ccc2c(CC(=O)OCc3cc(=O)n4c(n3)sc3ccccc34)coc2c1 | inactive | -0.183 |
| Cc1cccc(-n2ncc3c2CCCC3NC(=O)CCN2CCCO2)c1C (configuration not stated) | inactive | -19.9 |
| Cc1cccc(/C=C/c2nc3ccccc3c(=O)[nH]2)c1 | inactive | -2.24 |
| O=C(NC1CCCCC1)N(CCN1CCCC1)Cc1cc2cc3c(cc2[nH]c1=O)OCCO3 | inactive | – |
| O=C(c1ccccc1)N1CCn2c1nc1ccccc12 | inactive | 7.4 |
| Cc1n[nH]c(=S)n1-c1ccccc1 | inactive | 8.27 |
| CCOc1cccc(C(=O)Nc2ccc3ccccc3c2)c1 | inactive | 17.9 |
| O=C(O)CC12CC3CC(C1)CC(n1ncc(NCc4ccc5c(c4)OCO5)c(Cl)c1=O)(C3)C2 | inactive | 16.3 |
| Cc1cccc(NC(=O)CS(=O)(=O)c2cn(C)c3ccccc23)c1C | inactive | – |
| CCc1c(C)nc(N)n2c(SCC(=O)NC3CCCCC3)nnc12 | 1.3 µM (active) | 19.2 |
| Cc1cccc(CS(=O)(=O)c2ncc(Cl)c(C(=O)Nc3c(C)cccc3C)n2)c1 | inactive | 14.9 |
| CCOC(=O)C(C)(C)NS(=O)(=O)c1ccc(Cl)c([N+](=O)[O-])c1 | 20.6 µM (active) | -25 |
| O=C(NCCCCNC(=O)c1cccs1)c1cccs1 | inactive | -29 |
| COC(=O)c1cc2c(=O)c3ccccc3oc2nc1C | inactive | 21.3 |
| COCC(=O)Nc1ccc(C(C)C)cc1 | inactive | 24.3 |
| CCOC(=O)C1=C(C)N(C)C(=O)NC1c1cccc(O)c1 (configuration not stated) | inactive | – |

| SMILES | Potency | cell number change [%] |
| --- | --- | --- |
| COc1ccccc1CNC(=O)C(=O)NCCC1CCCCN1S(=O)(=O)c1ccc(C)cc1 (configuration not stated) | inactive | 18.8 |
| CCOC(=O)N1CCN(C(=O)CCSc2ccc(Cl)cc2)CC1 | inactive | -8.05 |
| Cc1c(C)c2ccc(OCC(=O)Nc3ccccn3)c(C)c2oc1=O | inactive | 15.9 |
| COc1ccc(C(CC(=O)O)NS(=O)(=O)c2ccc(C)cc2)cc1 (configuration not stated) | 2.91 µM (active) | 9.41 |
| C[n+]1ccccc1/C=C1\Sc2ccccc2N1CCO | inactive | -1.06 |
| CN1CCCC(OC(=O)c2cc(Cl)cc(Cl)c2)C1 (configuration not stated) | inactive | -19.2 |
| CCOc1ncccc1C(=O)N(CC)CC(=O)NCc1ccc(F)cc1 | 3.66 µM (active) | 4.96 |
| COc1ccc(/C=C2/SC(=O)N(CC(O)Cn3c4ccccc4c4ccccc43)C2=O)cc1 (configuration not stated) | inactive | -7.54 |
| C=CCN1C(=O)C2(OCCCO2)c2ccccc21 | inactive | 7.72 |
| S=C(NC1CC1)N1CCCc2ccccc21 | inactive | – |
| CCOC(=O)N1CCN(C(=O)/C=C/c2c(C)nn(-c3ccc(F)cc3)c2Cl)CC1 | inactive | -7.81 |
| Cc1cccc([C@@H]2[C@@H]3C(=O)N(Cc4ccccc4)C(=O)[C@@H]3[C@]3(C)C(=O)N(c4cccc(Cl)c4)C(=O)N23)c1 | inactive | -9.71 |
| O=C1/C(=C/c2ccc(Cl)cc2)SC(=S)N1CCC(=O)N1CCCCC1CCO (configuration not stated) | inactive | -22.1 |
| CCOC(=O)/C(N=O)=C(\O)C1CCN(C(=O)OCC)CC1 | inactive | 1.9 |
| CC(C)(C)C1C/C(=C/c2ccco2)C(=O)/C(=C/c2ccco2)C1 (configuration not stated) | 10.3 µM (active) | -6.47 |
| O=C(CSc1nnc2c(Cl)cc(Cl)cn12)N1CCN(S(=O)(=O)c2ccccc2)CC1 | inactive | 0.68 |
| Cc1ccc2oc(C(=O)N3CCC(C(N)=O)(N4CCCCC4)CC3)c(C)c2c1 | 18.4 µM (active) | -4.2 |
| C=CCN(C(=O)c1csnn1)C(C(=O)NC1CCCC1)c1c(F)cccc1Cl (configuration not stated) | 9.2 µM (active) | 0.427 |
| Cc1cccn2c(=O)c3cc(C(=O)NCCCN4CCOCC4)n(C)c3nc12 | inactive | – |
| COCCn1c(SCC(=O)Nc2cc(C)cc(C)c2)nc2ccccc2c1=O | 2.06 µM (active) | -20.8 |
| O=C(Nc1ccncc1)C1CCN(S(=O)(=O)c2ccc(Cl)c(C(F)(F)F)c2)CC1 | 10.3 µM (active) | 2.68 |
| CCOC(=O)c1sc(NC(C)=O)nc1C | inactive | – |
| CCCOc1ccccc1/C=C1\SC(N)=NC1=O | inactive | 13.8 |
